The entries come from a sample that favours hits as a whole.
PRC2 inh – inhibitors of human EZH2/PRC2 methyltransferase | Q15910 | inhibition, % at 12.5 µM | 0.35% of 57,000 active | PRC2 H3K27 methylation, DELFIA TRF, 1 h | AID 651548;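 active = mean inhibition of replicates at least 50% and every single replicate also reaching 50%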;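 also: dimethyl H3K27 on biotinylated H3 21-44 peptide detected by antibody; plate controls were median neutral control wells for no effect and median positive control wells for full effect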
Target sequence (Q15910 whole entry, looked up): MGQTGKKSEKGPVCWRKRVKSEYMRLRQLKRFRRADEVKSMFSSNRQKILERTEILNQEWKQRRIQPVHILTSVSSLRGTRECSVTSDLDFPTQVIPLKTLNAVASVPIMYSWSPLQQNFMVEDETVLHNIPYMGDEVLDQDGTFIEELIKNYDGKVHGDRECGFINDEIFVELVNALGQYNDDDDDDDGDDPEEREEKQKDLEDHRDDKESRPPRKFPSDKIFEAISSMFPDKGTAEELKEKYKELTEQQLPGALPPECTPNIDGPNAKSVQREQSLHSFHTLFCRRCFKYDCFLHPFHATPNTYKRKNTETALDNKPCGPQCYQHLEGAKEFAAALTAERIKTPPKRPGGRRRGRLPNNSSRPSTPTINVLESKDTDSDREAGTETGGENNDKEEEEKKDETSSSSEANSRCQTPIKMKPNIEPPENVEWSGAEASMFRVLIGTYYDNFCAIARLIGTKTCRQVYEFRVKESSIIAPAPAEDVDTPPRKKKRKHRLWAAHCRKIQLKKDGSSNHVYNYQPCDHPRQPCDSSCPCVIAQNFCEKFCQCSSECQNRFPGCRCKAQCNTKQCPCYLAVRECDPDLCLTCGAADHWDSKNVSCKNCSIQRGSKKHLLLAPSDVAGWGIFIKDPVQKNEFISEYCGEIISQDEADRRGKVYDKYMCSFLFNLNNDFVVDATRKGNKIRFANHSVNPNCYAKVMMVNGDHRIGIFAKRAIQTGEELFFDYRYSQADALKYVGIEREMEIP
* = called active by the depositor.

For CC(C)(C)/C=N/NC(=O)CCCCCCC(=O)NO the results were PRC2 inh -4.
`C/C=C1/[C@H](O[C@@H]2O[C@H](CO)[C@@H](O)[C@H](O)[C@H]2O)OC=C(C(=O)OC)[C@H]1CC(=O)OCCc1ccc(OC(=O)C[C@@H]2C(C(=O)OC)=CO[C@@H](O[C@@H]3O[C@H](CO)[C@@H](O)[C@H](O)[C@H]3O)/C2=C/C)cc1` gave PRC2 inh 61*.
CCOc1ccc2nc(NCc3cc(OC)c(OC)cc3OC)sc2c1 was read as PRC2 inh -13.
For C[C@H](CO)N1C[C@H](C)[C@@H](CN(C)Cc2cccc(C(=O)O)c2)Oc2cc(Br)ccc2S1(=O)=O the results were PRC2 inh 13.
For CCCc1c(OCCCOc2ccc(OCC(=O)O)cc2)ccc(CC=O)c1O the results were PRC2 inh 55*.
COC(=O)CCCCCCC(=O)N/N=C/c1ccc(OCCCN(C)C)cc1 was read as PRC2 inh -4.
CCn1c(SCc2nc(-c3cccs3)no2)nnc1-c1cccs1 was read as PRC2 inh -16.
For O=c1cc(-c2ccc(O)cc2)oc2c(C3OC(CO)C(O)C(O)C3O)c(O)c(C3OCC(O)C(O)C3O)c(O)c12 (centres undefined) the results were PRC2 inh 99*.
`COc1ccc(NC(=O)CN2CCN(S(=O)(=O)c3c(C)cc(C)cc3C)CC2)cc1` gave PRC2 inh 7.
O=C1O[C@H](c2ccccc2)[C@H](c2ccccc2)N2[C@H]1[C@@H](C(=O)O)[C@]1(C(=O)Nc3ccc(C#CC4(O)CCCCCC4)cc31)[C@H]2c1ccccc1OCCO was read as PRC2 inh 60*.
`CC(=O)Nc1ccccc1NC(=O)COc1ccc(Br)cc1Cl` gave PRC2 inh 4.
Screening C=CC(C)(O)CC/C=C(\C)C(=O)OCC1CCC2C(C(=O)O)=COC(OC3OC(CO)C(O)C(O)C3O)C12 (centres undefined) returned PRC2 inh 0.
Screening NC(=O)CSc1nnc(-c2cccnc2)s1 returned PRC2 inh -7.
For N#CC(C#N)=C(N)/C(C#N)=C/c1cc(O)c(O)c(O)c1 the results were PRC2 inh 28.
For COC(=O)C1=CO[C@@H](O[C@@H]2O[C@H](CO)[C@@H](O)[C@H](O)[C@H]2O)[C@H]2[C@@H]1[C@H](OC(C)=O)C[C@]2(C)O the results were PRC2 inh -12.
Screening C=CCOC(=O)[C@H]1[C@@H]2C(=O)O[C@@H](c3ccccc3)[C@@H](c3ccccc3)N2[C@@H](c2ccc(OCCOC(=O)[C@H]3C[C@H]4C(=O)N[C@@H](Cc5ccccc5)C(=O)N4[C@H]3c3ccc(O)cc3)cc2)[C@]12C(=O)Nc1ccccc12 returned PRC2 inh 0.
Screening O=C(CCCCC(=O)N/N=C/c1ccc(Br)s1)NO returned PRC2 inh 10.
Screening N#Cc1ccccc1OCCCCSc1ncccn1 returned PRC2 inh 12.
For COC(=O)CCCCCCC(=O)N/N=C/[C@H](O)[C@@H](O)[C@H](O)[C@H](O)CO the results were PRC2 inh 1.
Screening CC1(OC(=O)/C=C/c2ccccc2)CC(O)C2C=COC(OC3OC(CO)C(O)C(O)C3O)C21 (centres undefined) returned PRC2 inh 12.
For COc1cc(C2Oc3c(O)ccc([C@@H]4Oc5cc(O)cc(O)c5C(=O)[C@H]4O)c3C2CO)ccc1O (some centres undefined) the results were PRC2 inh 17.
For COc1ccc2c(c1)c(CC(=O)OCc1ccccn1)c(C)n2C(=O)c1ccc(Cl)cc1 the results were PRC2 inh 56*.
CC(C)(C)[S@@](=O)N1Cc2cc(C(=O)NCCc3ccncc3)nc(-c3cccc(-c4ccc(C#N)cc4)c3)c2[C@H]1CCO was read as PRC2 inh 50*.
Screening COc1cc(NC(=O)CN(C)S(=O)(=O)c2ccc3ccccc3c2)c(OC)cc1Cl returned PRC2 inh 22.
Screening CSc1ccccc1NC(=O)C(C)N(c1ccc(C)cc1)S(C)(=O)=O (centres undefined) returned PRC2 inh 5.
`N#C/C(=C\c1ccc(O)c(O)c1)C(=O)c1ccc(O)c(O)c1` gave PRC2 inh 94*.
`O=C1c2ccccc2CN1CCNS(=O)(=O)c1ccc2oc3ccccc3c2c1` gave PRC2 inh 11.
NC(=O)COc1ccccc1/C=N/NC(=O)c1ccc(C(=O)NO)cc1 was read as PRC2 inh -14.
Screening COc1cc(OC)cc(-c2nnc(SCC(=O)Nc3sc4c(c3C#N)CCCC4)o2)c1 returned PRC2 inh 68*.
`C[C@H](CO)N1C[C@H](C)[C@@H](CN(C)Cc2ccccc2)Oc2cc(/C=C/c3ccccc3)ccc2S1(=O)=O` gave PRC2 inh -1.
Screening Nc1nc(SCC(=O)c2ccc(Cl)cc2Cl)n[nH]1 returned PRC2 inh 15.
Screening COc1ccc(NC(=O)CSc2nc3ccccc3c(=O)[nH]2)cc1Cl returned PRC2 inh -6.
Screening CCOc1ccc2nc(NS(=O)(=O)c3ccc(C)c([N+](=O)[O-])c3)sc2c1 returned PRC2 inh 51*.
`COc1ccc(NC(=O)CSc2nc3ccccc3[nH]2)cc1Cl` gave PRC2 inh -23.
COc1ccc([Si](C)(C)[C@@H]2[C@@H](CCn3cc([C@H](O)c4ccccc4)nn3)O[C@]3(C(=O)N(c4ccccc4)c4ccccc43)[C@H]2C)cc1 was read as PRC2 inh 11.
For O=C(CSc1nc2c(c(-c3ccccc3)n1)CCCCC2)N1N=CCC1c1ccccc1 (centres undefined) the results were PRC2 inh 12.
O=C(CSc1nc2ccccc2[nH]1)Nc1ccc(I)cc1 was read as PRC2 inh 18.
`Cc1ccnc(NC(c2cccc(Cl)c2)c2ccc3ccc(C)nc3c2O)c1` (centres undefined) gave PRC2 inh 8.
For COc1ccc([Si](C)(C)[C@H]2[C@H](CCn3cc([C@H](O)c4ccccc4)nn3)O[C@@]3(C(=O)N(C)c4c(Br)cc(C)cc43)[C@@H]2C)cc1 the results were PRC2 inh 17.
COc1c(OC)c(O)c2c(=O)cc(-c3ccc(O)cc3)oc2c1OC was read as PRC2 inh 3.
`Cc1cccc(C(=O)O)c1NC(=O)C(C)Oc1ccc(Cl)cc1Cl` (centres undefined) gave PRC2 inh 4.
COc1cc(OC)c2c(c1O)OC(c1ccccc1)CC2=O (centres undefined) was read as PRC2 inh 72*.
Screening Cc1ccc2c(c1)c1c(n2CC(O)CN2CCOCC2)C(=O)CCC1 (centres undefined) returned PRC2 inh 1.
Cc1nccn1CC(O)COc1ccccc1Br (centres undefined) was read as PRC2 inh -5.
Screening Cc1c(Cl)cccc1NC(=O)CNC(=O)c1ccc([N+](=O)[O-])cc1 returned PRC2 inh -24.
Screening O=C1C[C@@H](c2ccc(O)cc2)Oc2cc(O)c([C@@H]3O[C@H](CO)[C@@H](O)[C@H](O)[C@H]3O)c(O)c21 returned PRC2 inh -34.
CCOC(=O)c1c(-c2ccc(C)cc2)csc1NC(=O)c1cccc(OC(C)=O)c1 was read as PRC2 inh 1.
COc1ccc(OCC(=O)Nc2ccccc2C(=O)Nc2ccccc2)cc1 was read as PRC2 inh -6.
O=C(NCc1ccccn1)c1cnn2c1NC(c1cccs1)CC2C(F)(F)F (centres undefined) was read as PRC2 inh -1.
c1cnc(SCCCCOc2ccc3c(c2)CCC3)nc1 was read as PRC2 inh 54*.
